# Keap1 Nrf2 FP: inhibitors of human Keap1-Nrf2 protein-protein interaction | Q14145 | Keap1 Kelch-Nrf2 peptide fluorescence polarization, 1536-well | inhibition, % at 9.4 µM | hit rate 0.15% among 340,000; in the data active means inhibition above about 12%;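 further: human Keap1 Kelch domain with fluorescein labeled Nrf2 9mer peptide probe; 0% = neutral control wells and 100% = peptide positive control; higher means more block of Keap1 binding to Nrf2 peptide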
# Target sequence (Q14145 whole entry, looked up, the tested form may be a part): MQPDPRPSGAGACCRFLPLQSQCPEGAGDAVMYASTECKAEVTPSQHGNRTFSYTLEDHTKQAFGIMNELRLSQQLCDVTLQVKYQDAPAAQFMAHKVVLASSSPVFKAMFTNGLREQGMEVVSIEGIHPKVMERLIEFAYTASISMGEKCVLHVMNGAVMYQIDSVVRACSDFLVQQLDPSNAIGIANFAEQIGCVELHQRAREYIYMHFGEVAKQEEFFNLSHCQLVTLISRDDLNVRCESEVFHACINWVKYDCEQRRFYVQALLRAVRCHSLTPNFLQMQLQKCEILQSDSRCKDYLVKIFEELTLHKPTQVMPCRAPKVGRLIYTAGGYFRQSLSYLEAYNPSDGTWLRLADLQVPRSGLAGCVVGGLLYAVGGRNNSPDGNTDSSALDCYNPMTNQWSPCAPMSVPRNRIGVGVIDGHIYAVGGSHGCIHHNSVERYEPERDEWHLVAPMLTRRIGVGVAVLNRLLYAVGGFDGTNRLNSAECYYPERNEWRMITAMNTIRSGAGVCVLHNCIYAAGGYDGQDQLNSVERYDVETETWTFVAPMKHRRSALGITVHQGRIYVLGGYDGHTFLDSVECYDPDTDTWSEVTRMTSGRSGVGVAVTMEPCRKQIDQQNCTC
# C-LANA FP: KSHV C-LANA DNA binding inhibition. AID 504423. inhibition, % at 9 µM. MBP-C-LANA/FAM-LBS DNA binding, fluorescence polarization. hit rate 0.078% among 340,000;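 active means highest replicate inhibition at or above 60% at 9 µM, even if other replicates fall short; inactive means all replicates below 60% inhibition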;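 further: 0% = neutral control wells and 100% = 4 µM acridine orange control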
# E coli Lon inh: E. coli protease La inhibition | purified E. coli Lon protease, fluorescence polarization | inhibition, % at 7.94 µM | AID 602123 | hit rate 0.42% among 360,000 | P0A9M0; in the data active means inhibition above about 13%, passing the limit was not always enough;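 further: 0% = enzyme with probe and DMSO and 100% = no enzyme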
# LANA-H2A inh: blocks KSHV LANA binding to histone H2A/H2B. Q9QR71. cell-free LANA-H2A/H2B peptide, fluorescence polarization. AID 2629. hit rate 0.6% among 320,000. inhibition, % (test concentration not listed); in the data active means inhibition mostly above about 10%, no sharp cut-off; inactive means mostly below about 6.7%
# GLD-1 RNA inh: GLD-1-TGE RNA interaction inhibition (C. elegans); hit rate 0.44% among 320,000; inhibition, % at 5.96 µM; purified GLD-1 + fluorescein TGE RNA, fluorescence polarization; AID 2280; Q17339;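 active means percent inhibition above a per-plate cutoff, the plate mean of test compounds plus 3 SD, cut at about 30% in these data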;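 further: 0% = DMSO wells with GLD-1 and probe and 100% = wells lacking GLD-1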
# EBV gp42 block: EBV gp42 inhibition | inhibition, % (tested at 21.74 µM) | Q1HVG2 | Fluorescence polarization binding assay, mP read-out | AID 1085 | hit rate 0.42% among 220,000; in the data active means inhibition above about 50%
# Numbers without * were called inactive; nt = not tested or not shown; + = active, no number. Compounds with a hit are over-represented: about 1.5% of the library has one in this group of screens.
SMILES,Keap1 Nrf2 FP,C-LANA FP,E coli Lon inh,LANA-H2A inh,GLD-1 RNA inh,EBV gp42 block
O=C(CC(c1ccccc1)(c1ccccc1)c1ccccc1)N[C@@H](Cc1ccccc1)C(=O)O,-1,-1,-7,16*,-4,-17
CCn1c(CNC(=O)C2CCCCC2)cc2cc(C)ccc21,-1,nt,4,6,nt,nt
COc1cccc(CN2CC(C(=O)N(C)Cc3ccc(C)cc3)CCC2=O)c1 (stereo unspecified),-1,1,-4,14*,-3,nt
O=C(NCC1CCCO1)c1cccc2c1C(=O)c1ccc(N3CCC(Cc4ccccc4)CC3)cc1S2(=O)=O (stereo unspecified),0,6,-185,4,6,nt
CN(Cc1ccccc1)C(=O)c1ccc2nc([C@H]3C[C@H](O)[C@@H](CO)O3)[nH]c2c1,nt,nt,-1,nt,nt,nt
COc1ccc([C@@H]2C[C@H]3[C@@H](CN2S(=O)(=O)c2ccccc2)C(=O)C[C@@H](c2ccc(OC)cc2)N3S(=O)(=O)c2ccccc2)cc1,nt,nt,0,nt,nt,nt
Cc1cc(NC(=S)Nc2cccnc2)ccc1Br,-3,-1,2,4,1,-16
O=[N+]([O-])c1cccc(/C=N/Nc2ccccn2)c1,3,-2,-12,1,-7,-7
N#Cc1cc(C(=O)c2ccccc2O)cn(-c2nccs2)c1=O,-22,25,-249,-5,54*,51*
COc1cccc(C2CC(c3ccc(Cl)cc3)n3nc(N)nc3N2)c1 (stereo unspecified),-1,-1,2,+,2,-18
CCN(CC(=O)Nc1ccccc1C(F)(F)F)C(=O)c1ccccc1SCC(=O)N1CCCC1,0,0,-2,35*,5,nt
CCOC(=O)C1CCN(C(=O)Cn2cnc3sc(C)c(S(=O)(=O)N4CCCCC4)c3c2=O)CC1,-2,-1,11,16*,6,nt
CS(=O)(=O)C1=NSC2=NC(=O)/C(=C\c3cccn3-c3ccc(Cl)cc3)C(=N)N21,-1,5,-16,48*,14,39
O=C(N/N=C/c1ccc([N+](=O)[O-])o1)c1cc2c(ccc3ccccc32)o1,1,0,3,nt,nt,60*
Nc1ccc(C(=O)O)c(O)c1,-5,8,6,-5,14,-11
c1ccc(NC2=Nc3cccc4cccc2c34)cc1,-8,-1,-5,-1,-4,-5
O=C(NNS(=O)(=O)c1cc(Cl)c(Cl)cc1Cl)c1cccnc1,-3,-2,4,-5,4,nt
CN(C)S(=O)(=O)c1cccc(NC(=O)CCc2c[nH]c3ccccc23)c1,-2,2,9,+,9,-5
COc1ccc2c(COC(=O)CC3Sc4ccccc4NC3=O)cc(=O)oc2c1 (stereo unspecified),-4,-2,-2,15*,3,-29
CCCCN(C)CC(O)Cn1cc(/C=C/C(=O)c2cccs2)c2ccccc21 (stereo unspecified),-29,-6,-203,+,-119,-109
Nc1c(S(=O)(=O)c2ccccc2)c2nc3ccccc3nc2n1Cc1ccco1,-7,8,-54,5,47*,62*
Cc1ccccc1C(=O)N1CC(=O)Nc2ccc(F)cc2C1c1ccc(F)cc1 (stereo unspecified),2,0,3,1,-1,nt
C=CCn1c(=O)/c(=C/c2cc(OC)c(OC)c(OC)c2)s/c1=C(/C#N)c1nc2ccccc2n1C,30*,29,1,2,1,96*
O=C(c1cn(CC(=O)N2CCCC2)c2ccccc12)C1CCCCC1,-1,2,-4,-4,0,0
COc1ccccc1N1CCN(C(=O)Cn2nc3n(C)c4ccccc4n3c(=O)c2=O)CC1,nt,nt,nt,1,31*,-19
SMILES,Keap1 Nrf2 FP,C-LANA FP,E coli Lon inh,LANA-H2A inh,GLD-1 RNA inh,EBV gp42 block
CC1(C)CC2(CCO1)OC(=O)CC2C(=O)Nc1c(Cl)cccc1Cl (stereo unspecified),-4,1,5,-2,-3,-8
CCOC(=O)COn1c(-c2cccc(Cl)c2)nc2ccc([N+](=O)[O-])cc21,-4,2,-5,-10,-4,-23
Cc1ccc(S(=O)(=O)c2c(C)nn(C(C)(C)C)c2OC(=O)c2ccco2)cc1,1,0,-1,15*,6,-12
Fc1ccc(/C=N/NC2=Nc3cccc4cccc2c34)cc1,3,1,-28,-2,-4,57*
O=C(NCc1ccncc1)C(=O)C1C(=O)Nc2ccccc21 (stereo unspecified),-5,0,4,1,3,-6
Cn1nc(NC(=O)C(F)(F)F)c2ncc(-c3ccccc3)nc21,nt,nt,5,nt,nt,nt
C[C@@H](c1ccccc1)N1C[C@@H](COCc2ccccc2)Oc2cc(N3CC[C@H](O)C3)ccc2S1(=O)=O,nt,nt,9,nt,nt,nt
CCOc1ccc(C2C=C(c3ccc(F)cc3)Nc3ncnn32)cc1 (stereo unspecified),4,1,-4,-5,44*,53*
COc1ccc(CCN(Cc2nc3ccccc3c(=O)[nH]2)C(=O)c2ccco2)cc1OC,-6,0,0,-2,-8,98*
COC(=O)c1ccc(C(=O)OC)c(NC(=O)C2CCCO2)c1 (stereo unspecified),-4,0,-1,16*,4,nt
O=C(C(=C1NCCN1)n1cncn1)c1ccccc1,1,1,6,3,-8,-9
N#CC1(NC(=O)COC(=O)c2nc(Cl)c(Cl)c(N)c2Cl)CCCCC1,-6,0,-5,14*,16,nt
CC1=CC(Cc2ccccc2)N(C)C(C(N)=O)C1 (stereo unspecified),nt,nt,0,nt,nt,nt
O=c1[nH]c(Cc2ccccc2)nc2c1oc1ccccc12,0,0,2,8.2*,9,-6
Cc1ccccc1S(=O)(=O)N1CCN(c2ccc3c(c2)C2CC3CCN2C(=O)OCc2ccccc2)CC1 (stereo unspecified),nt,nt,-4,nt,nt,nt
COc1ccc(NC(=O)CCc2ccccc2)cc1NC(=O)c1ccco1,-3,-1,-6,28*,10,-9
CN(CC(=O)Nc1c(Cl)cccc1Cl)C(=O)c1ccccc1SCC(=O)N1CCCC1,-7,-1,-2,-1,-7,nt
CS(=O)(=O)N1CCC(C(=O)Nc2cccc(Br)c2)CC1,-1,1,3,-9,1,nt
CCOc1ccccc1NC(=O)NCCN1CCCCC1,0,-1,3,15*,5,nt
CCCNC(=O)C1(C)CCN(C(=O)c2ccc(C)c(F)c2)C1 (stereo unspecified),nt,nt,-2,nt,nt,nt
O=C(Nc1c(-c2ccc(Cl)cc2)[nH][nH]c1=O)c1ccc(Br)cc1,nt,nt,-6,nt,nt,nt
CCCCC(=O)NCc1ccc2c(c1)cc(C)n2C,0,-1,11,-5,14,2
COc1ccc(-c2cn3nc4c(nc3n2)CCCC4)cc1,-3,6,-11,nt,nt,96*
O=C(CC1C(=O)NCCN1Cc1ccccc1C(F)(F)F)NC1CCC1 (stereo unspecified),0,2,8,181*,8,nt
c1ccc(-c2cn3nc(-c4ccccc4)c(-c4ccccc4)nc3n2)cc1,2,22,-11,-3,4,128*
